We go through 57 compounds from ChEMBL document CHEMBL3988442, “University of Dundee, Small-Polar-MMV Screening Library” (2021).

Screen size: about 48,000 compounds; about 13,000 (27%) showed an effect of 50% or more. The list shows a part of the results.

The test system of this assay is Wolbachia pipientis. Nature of the assay: Anti-Wolbachia Cell-Based Screen. It is filed as functional. Details: scale not given: in the data most compounds retested in dose-response had high values. As to conditions: 5 µM.
For `CC(=O)c1cccc(NC(=O)CN2CCCCC2C)c1` (configuration not stated), the “Percent Effect” value is on record as -9.973%.

For `COc1ccc(CN2CCc3ncnc(C4CCOC4)c3CC2)cc1.O=C(O)C(F)(F)F` (configuration not stated), the “Percent Effect” value is on record as -16.69%.

For `CCOc1ccc(NC(C)C(=O)NCCc2cccs2)cc1CO` (configuration not stated), the “Percent Effect” value is -30.37%.

Take `CN(CC(=O)N1CCC(C(O)c2ccccc2)CC1)c1cnccn1` (configuration not stated): the “Percent Effect” value is -4.983%.

Regarding `CC(=O)N1CC[C@H]2C(=O)N(c3ccsc3)CCO[C@H]2C1`, the “Percent Effect” value is reported as -22.82%.

On to `CCc1nc2n(n1)CC(NCc1ncc(-c3ccccc3)o1)CC2` (configuration not stated), for which the “Percent Effect” value was -4.969%.

`COc1ccncc1NC(=O)C1(c2ccc(F)cc2)CCC1`: the “Percent Effect” value worked out at -2.782%.

Turning to `O=C(NCc1ccncc1)N(Cc1ccccc1F)C1CC1`, the “Percent Effect” value is 1.311%.

Consider `O=C(O)C(F)(F)F.O=C(c1ccco1)N1CCc2ncnc(Oc3cccnc3)c2CC1`, for which the “Percent Effect” value came out at 1.407%.

As to `CC(C)CCN1CCN(Cc2nc(C3CC3)no2)CC1`, the “Percent Effect” value was -1.38%.

Turning to `COc1cc(C(=O)Nc2c(C)noc2C)ccc1C`, the “Percent Effect” value is 5.924%.

In the case of `COc1ncccc1C(=O)N1CCC(CNC(C)=O)CC1`, the “Percent Effect” value is -0.8543%.

For the compound `COc1ccccc1-c1cc(NC(=O)COCC2CC2)[nH]n1`, the “Percent Effect” value is recorded as 4.73%.

For `COCCN1CCc2ccc(=O)n(Cc3csc(C)n3)c2CC1.O=C(O)C(F)(F)F.O=C(O)C(F)(F)F`, the “Percent Effect” value is listed as -8.44%.

Turning to `O=C(Nc1ccccc1C(=O)N1CCCC1)NC1CCOCC1`, the “Percent Effect” value is -1.242%.

Turning to `O=C(CC1CCCC1)NCCn1nc2ccccn2c1=O`, the “Percent Effect” value amounted to 2.754%.

For the compound `Cc1ccc(=O)n(CC2(O)CCN(Cc3cccs3)CC2)n1`, the “Percent Effect” value is reported as 102.3%.

For `COc1cc(C#N)ccc1OC12CCCN(CC1)C2` (configuration not stated), the “Percent Effect” value was found to be 107.4%.

Take `COCCN1CCC(c2cncc(N(C)C)n2)CC1`: the “Percent Effect” value turned out to be 88.64%.

For `CCOCC1CN(Cc2cnn(C)c2)Cc2nn(C)cc21.O=C(O)C(F)(F)F` (configuration not stated), the “Percent Effect” value turned out to be -12.04%.

`CC(=O)N1CCCC1C(=O)NCCOc1c(C)cccc1C` (configuration not stated): the “Percent Effect” value is 70.88%.

For the compound `CN(CCC#N)C(=O)C(C)(C)Oc1ccc(C(N)=O)cc1`, the “Percent Effect” value stood at 113.2%.

In the case of `CC(Nc1cccc(COCc2ccco2)c1)C(=O)NC(N)=O` (configuration not stated), the “Percent Effect” value is 118%.

Take `CCNC(=O)N(C)C(c1cccc(F)c1)c1ccccn1` (configuration not stated): the “Percent Effect” value is reported as 4.567%.

Regarding `CCOc1ccc(NC(=O)c2[nH]c(C)cc2C)cc1CO`, the “Percent Effect” value is -6.246%.

As for `Cc1ccc(N2CCN(C(=O)CCC(F)(F)F)C(C)C2)cc1` (configuration not stated), the “Percent Effect” value is 17.59%.

On to `CC(C)(C)NC(=O)NC(=O)CNC(C)(C)c1ccc2c(c1)OCCO2`, for which the “Percent Effect” value is reported as 3.102%.

As for `CCC(=O)Nc1nnc(CCCOc2ccccc2)s1`, the “Percent Effect” value turned out to be -6.738%.

On to `CO[C@@H]1CCN(C2CCOCC2)C[C@@H]1Cc1ccccc1.O=C(O)C(F)(F)F`, for which the “Percent Effect” value is -11.13%.

Take `Cc1cnc(C)c(N2CCCC(CO)(Cc3ccccc3C)C2)n1` (configuration not stated): the “Percent Effect” value is recorded as -4.771%.

Regarding `Cc1cc(C2CCN(C(=O)c3cnn(C)c3)CC2)ccn1`, the “Percent Effect” value stood at 94.31%.

With `CCN1CCc2c(sc3c2C(=O)NC(/C=C/c2ccco2)N3)C1` (configuration not stated), the “Percent Effect” value is reported as 144%.

For the compound `CCN1CCC(c2nc3ccc(NC4CCC4)cn3n2)CC1.O=C(O)C(F)(F)F`, the “Percent Effect” value amounted to 79.67%.

With `Cc1ccccc1CN1C[C@@H]2CC[C@H](C1)N(CC1CCC1)C2=O`, the “Percent Effect” value is recorded as -3.68%.

As to `CS(=O)(=O)c1cnc(N2CCCC2)nc1C1CCN(C(=O)C2CC2)CC1`, the “Percent Effect” value came to 114.1%.

`CCc1noc(CS(=O)(=O)C/C=C/c2ccccc2)n1`: the “Percent Effect” value is -3.698%.

For the compound `O=C(O)C(F)(F)F.O=S(=O)(C1CC1)N1CC[C@]2(C[C@@H](Oc3ccccn3)CO2)C1`, the “Percent Effect” value turned out to be -7.855%.

As for `COC(=O)C(C)(C)NC(=O)C1CC(=O)N(CC(C)C)C1` (configuration not stated), the “Percent Effect” value is listed as 100.8%.

Turning to `O=C(c1ccco1)N1C(CO)[C@]2(O)CC[C@H]1CC2` (some centres not stated), the “Percent Effect” value is 85.33%.

With `CC(C)OCCN(Cc1cccc(O)c1)C1CCC(O)CC1` (configuration not stated), the “Percent Effect” value is on record as -9.741%.

With `COc1ccc(-c2ccc(C(=O)NS(C)(=O)=O)c(F)c2)cc1`, the “Percent Effect” value was -4.531%.

On to `CN(C)CC1(O)CCN(C(=O)Cc2ccc(Cl)c(Cl)c2)C1` (configuration not stated), for which the “Percent Effect” value is -5.552%.

For `O=C(NCCC(=O)N1CCCC1)C(OC1CCCC1)c1ccccc1` (configuration not stated), the “Percent Effect” value was -0.3907%.

`CC(C)N1CCO[C@H]2CN(S(=O)(=O)c3ccc(C#N)cc3)C[C@H]21`: the “Percent Effect” value is on record as -6.179%.

Turning to `Cc1ccc(CNC(=O)NC(C)CCS(C)(=O)=O)cc1F` (configuration not stated), the “Percent Effect” value is listed as -1.224%.

On to `CCCc1noc(CCC(=O)Nc2cc(C(F)(F)F)c[nH]c2=O)n1`, for which the “Percent Effect” value is -8.892%.

As to `O=C(CN1CCC(C(=O)c2cc(F)ccc2F)CC1)NC1CC1`, the “Percent Effect” value is recorded as -20.5%.

In the case of `Cc1cc(CCC(=O)Nc2nncs2)nc(C2CCCN2)n1.Cl` (configuration not stated), the “Percent Effect” value is reported as 92.36%.

As for `CC(C)(C)OC(=O)N1CCCCC(NC(=O)CCc2cccnc2)C1` (configuration not stated), the “Percent Effect” value is 15.24%.

In the case of `O=C(c1cc[nH]n1)N1CCC(c2nccn2Cc2ccncc2)CC1`, the “Percent Effect” value is on record as -13.9%.

As to `Cc1cc(=O)n2ncnc2n1CC(O)c1cc(Cl)ccc1Cl` (configuration not stated), the “Percent Effect” value was -47.28%.

Take `COc1ccc(OC)c(C2CCN(C(=O)C3CCOCC3)C2)c1` (configuration not stated): the “Percent Effect” value is 3.237%.

Regarding `Cc1nc(CN2CCCN(CCOc3cccc(C#N)c3)CC2)no1`, the “Percent Effect” value is listed as 11.38%.

Turning to `Cc1noc(C2CCCN(C(=O)c3ccc(F)cc3F)C2)n1` (configuration not stated), the “Percent Effect” value is listed as -2.652%.

Consider `O=C(Nc1cc(C(F)(F)F)c[nH]c1=O)c1ccco1`, for which the “Percent Effect” value is given as -1.817%.

With `Cc1nnc2ccc(NCC3(N4CCCCC4)CCOCC3)nn12`, the “Percent Effect” value is -7.148%.

As for `CCC(C)N(C)CCNC(=O)NCc1cccc(-n2cncn2)c1` (configuration not stated), the “Percent Effect” value is 23.44%.
